# Assay outcomes: PubChem, several laboratories
# Peg3 promoter: Peg3 promoter activity inhibition. HeLa PEG-Prom luciferase reporter, luminescence, overnight. inhibition, % at 20 µM. 360,000 tested, 1.7% active. AID 588405;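 active means inhibition of at least 50% at 20 µM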
# LMP1 NFkB inh: Epstein-Barr LMP1 NF-kappaB reporter inhibition. LMP1-induced NF-kappaB luciferase reporter cells, luminescence. inhibition, % at 12.5 µM. 350,000 tested, 0.69% active. AID 504558; in the data active means inhibition above about 41%;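 further: 0% = neutral control wells and 100% = reference inhibitor control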
# CF NFkB block: blocks PAF-induced NF-kB reporter in cystic fibrosis cells. KKLEB NF-kB-GFP reporter, GFP fluorescence overnight. inhibition, % at 5 µM. 360,000 tested, 0.86% active;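 active means at least 50% inhibition at 5 µM, scaled per plate between neutral and stimulator controls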;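 further: PAF is a Pseudomonas aeruginosa culture filtrate used as stimulus; plate controls were PAF-stimulated DMSO wells for no effect and unstimulated DMSO wells for full effect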
# MITF TRPM1 inh: reduces MITF-dependent TRPM1 promoter luciferase signal. SK-MEL-5 TRPM1 promoter luciferase, 24 h. 330,000 tested, 0.83% active. inhibition, % at 12.5 µM;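 active means mean inhibition across replicates of 60% or more, whatever share of single replicates reaches that level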
# KKLEB cytotox: reduces viability of KKLEB cystic fibrosis airway cells | KKLEB CF airway cells viability, ATPlite luminescence, overnight; stronger effect = lower value; cells stimulated with P. aeruginosa culture filtrate | 360,000 tested, 0.36% active | AID 602141 | activity change (cytotoxicity), % at 5 µM;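 active means corrected activity change at or below -50% at 5 µM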
# HIF-2a inh: inhibitors of HIF-2a; AID 624352; inhibition, % at 18.8 µM; 360,000 tested, 0.72% active; 786-0 RCC cells HIF-2a reporter, luciferase luminescence, overnight;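 active means inhibition of the luminescence signal of 40% or more relative to plate controls, in a single-dose primary screen at 18.75 µM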
# Starred values were filed as active, the others as inactive; ? = inconclusive; nt = not tested or not shown. In the library only some 3% were active in any assay of this set; here they are far more common.
SMILES,Peg3 promoter,LMP1 NFkB inh,CF NFkB block,MITF TRPM1 inh,KKLEB cytotox,HIF-2a inh
Cc1cc(NC(=O)c2cccc(COc3ccc(Br)cc3)c2)no1,-146.5,43.5*,23.2,10.1,-15.9,7.5
COc1cccc(-c2nc(-c3cccc(C)c3)nc3cc(Cl)ccc23)c1,nt,nt,nt,nt,nt,-16.1
Cc1ccc(CNC(=O)C2(C)CCN2C(=O)Cc2ccc(-c3ccccc3)cc2)cc1 (stereo not drawn),32.8,nt,12.5,nt,-22.4,4.0
Cn1nc(C(F)(F)F)c(-c2ccc(F)cc2)c1NC(=O)c1ccco1,-12.1,0.5,3.8,2.3,0.5,19.5
CCOc1ccc(-n2nnnc2-c2nc3ccccc3s2)cc1,-73.6,2.8,70.1*,19.4,-70.4*,-65.1
O=C(C1CCCCC1)N1CCN(c2ncccn2)CC1,6.9,48.2*,13.0,-0.8,1.8,9.5
O=C1[C@H](Cc2ccccc2)NCCCC[C@H](c2ccco2)N1Cc1ccccc1,29.7,2.0,22.6,8.2,-23.9,-11.0
CN(C(=O)c1cccc(NC(=O)Cc2ccc(NC(=O)C3CCCN(C(=O)CCc4ccccc4)C3)cc2)c1)C1CCC1 (stereo not drawn),2.4,18.0,-0.3,61.5*,-0.6,6.7
Oc1cccc(-c2nnc(-c3cccc(O)c3)nn2)c1,-12.7,36.5,-2.3,23.1,-59.8*,-12.3
COc1ccc(C(=O)/C=C/Sc2nc3ccccc3o2)cc1,90.8*,-17.7,54.4*,48.7,-10.0,26.2
O=C1c2cccc3cccc(c23)C(=O)N1c1ccccn1,-13.3,7.1,-12.1,0.6,2.0,8.9
C[C@H](NC(=O)C[C@@H]1C=C[C@@H](NC(=O)CN2CCOCC2)[C@@H](CO)O1)c1ccccc1,nt,nt,nt,nt,nt,-2.6
Cc1cc2ncn(/N=C/c3ccc([N+](=O)[O-])o3)c2cc1C,46.9,-48.1,4.5,84.9*,-27.5,-63.2
COc1cc2c(CCNC(C)=O)c[nH]c2cc1Cl,0.1,74.2*,-22.2,-11.1,4.3,-13.5
CN(C)c1ccc(/C=C2\CCCCC2=O)cc1,-237.2,-12.3,9.6,-38.2,-0.7,-187.3
COc1ccccc1Cc1c(-c2ccc(OC)c(OC)c2)nc2ccc(Cl)cn12,15.1,nt,28.1,nt,-9.3,-29.2
O=C(c1cnn2c1NC(c1ccco1)CC2C(F)(F)F)N1CCN(c2cccc(Cl)c2)CC1 (stereo not drawn),50.1*,6.8,8.7,17.7,-0.7,28.8
COc1ccc(NCc2n[nH]c(=O)c3ccccc23)cc1,4.9,-15.6,10.8,-3.1,-2.6,-29.1
NC(Cc1ccc(C(F)(F)F)cc1)c1csc(NC(=O)Nc2ccccc2Cl)n1 (stereo not drawn),89.0*,nt,-44.5,nt,22.8,12.8
COCCNC(=O)C1CCC(CNS(=O)(=O)c2ccccc2)CC1 (stereo not drawn),8.9,55.6*,3.3,nt,15.2,17.1
CC(=O)NC(CCS(C)(=O)=O)C(=O)Nc1c(F)cccc1F (stereo not drawn),31.2,71.5*,14.6,-6.2,-16.6,8.8
C/C(=N\NC(=O)c1ccccc1OCc1ccc(F)cc1)c1ccccn1,50.4*,15.5,-5.3,69.9*,-12.1,-129.5
Cc1csc(SCC(=O)Nc2cccc3nsnc23)n1,-75.3,29.5,64.4*,-17.6,-5.8,-86.0
O=C(OCc1ccccc1F)c1cc(S(=O)(=O)N2CCCCC2)ccc1N1CCOCC1,19.8,-12.0,-7.6,nt,-2.2,-2.2
CC(C)C(N)c1csc(NC(=O)Nc2ccc(OC(F)(F)F)cc2)n1 (stereo not drawn),97.1*,nt,32.8,nt,-5.8,-33.8
SMILES,Peg3 promoter,LMP1 NFkB inh,CF NFkB block,MITF TRPM1 inh,KKLEB cytotox,HIF-2a inh
Cc1ccc(C(NC(=O)C(C)C)c2cc([N+](=O)[O-])c3cccnc3c2O)cc1 (stereo not drawn),37.6,13.9,14.3,38.5,2.9,2.5
Cc1cc(-c2ccc([N+](=O)[O-])cc2)cc(C)n1,-30.7,1.7,-29.3,-8.3,-0.5,-30.7
CCOC(=O)c1c(NC(=O)C2C3CCC(O3)C2C(=O)O)sc(C)c1-c1ccc(F)cc1 (stereo not drawn),1.2,79.8*,4.1,3.1,0.2,21.0
CN(C)c1ccc(-c2ccnc3c2CC(C)(C(=O)Nc2ccc(Cl)c(C(F)(F)F)c2)O3)cc1 (stereo not drawn),21.9,nt,25.1,nt,-6.5,5.0
O=S(=O)(c1ccc(S(=O)(=O)N2CCCC2)cc1)N1CCCCCC1,5.2,-8.6,-3.0,10.4,3.0,8.8
N#Cc1c([N+](=O)[O-])cc([N+](=O)[O-])cc1S(=O)(=O)Cc1ccccc1,98.4*,27.7,82.0*,92.6*,-61.7*,94.5*
O=C1OCCC1Sc1nc2ccccc2c(=O)n1Cc1ccccc1 (stereo not drawn),-7.8,1.4,-1.0,16.5,3.8,15.5
COc1ccccc1/C=C1\SC(=S)N(CCC(=O)NNC(=O)c2ccccc2OC)C1=O,9.1,-14.4,-10.5,24.7,0.4,44.4*
Cc1ccc(-c2cc(-c3ccccc3)nc(Cl)n2)cc1,-45.3,-8.2,-6.7,-2.8,-2.6,-96.3
Cc1cc(/C=N/n2cnnc2)c(C)n1-c1ccc(OCc2ccc(Cl)cc2Cl)cc1,40.5,30.8,-2.2,92.5*,-2.7,80.8*
c1ccc(-c2cn3nc4c(nc3n2)CCCC4)cc1,-3.4,64.0*,-16.9,73.1*,-3.4,-91.3
CCOC(=O)C1=CCN(S(=O)(=O)c2ccccc2)C1c1ccc(Cl)cc1 (stereo not drawn),11.9,nt,-10.6,nt,2.3,-5.6
C=C[C@]1(C)C=C2C(=O)[C@@]3(O)OC(=O)[C@@]4(CCCC(C)(C)[C@H]34)[C@@]2(O)CC1,98.7*,nt,88.0*,nt,-98.6*,96.8*
CC(C)=CCc1c(O)c(CC=C(C)C)c2c(c1O)C(=O)CC(c1ccc(O)cc1)O2 (stereo not drawn),5.6,-2.5,26.8,-8.7,-8.4,-34.0
Cc1ccc(-n2nc(C)c3c(C)c(CCC(=O)Nc4ccc(CN5CCCC5)cc4)c(C)nc32)cc1,68.0*,-8.0,26.8,65.1*,-14.4,-0.6
CN(C)CCN1CCN(C2CN(C3CCCC3)S(=O)(=O)C2)CC1 (stereo not drawn),14.6,nt,0.8,nt,-12.4,9.6
CC(C)Nc1nc(Cl)nc(N(C#N)CN2C(=O)c3ccccc3C2=O)n1,95.0*,-1.6,0.5,56.7,-0.5,-11.2
CC1CCCN(S(=O)(=O)c2cc3c4c(c2)C(C)C(=O)N4CCC3)C1 (stereo not drawn),9.0,69.3*,-13.7,-5.5,-6.7,6.5
COc1cc(-c2noc(C)c2/C=C/c2ccc(N)cc2)cc(OC)c1OC,-50.5,0.6,40.4,63.5*,-39.2,31.3
CC(=O)NC(c1ccco1)c1cc(F)c2cccnc2c1O (stereo not drawn),35.9,31.7,0.0,-3.0,-1.0,-2.1
Cc1[nH]n(-c2ccccc2)c(=O)c1N=Nc1cccc(C(=O)O)c1,63.5*,1.9,-9.7,?,6.2,63.7*
COc1ccc(NC(=O)C2c3ccccc3OCC(=O)N2Cc2cccnc2)cc1 (stereo not drawn),nt,nt,nt,nt,nt,1.1
Cc1csc(-c2nc3ccccc3n2C(C(=O)Nc2c(C)cccc2C)C2CC2)c1 (stereo not drawn),nt,nt,nt,nt,nt,0.9
CC12CCC(=O)C=C1CCC1C2C(=O)CC2(C)C1CCC2(O)C(=O)CO (stereo not drawn),4.8,3.5,11.1,-1.1,-4.1,12.7
